FBW7 act: human FBW7 E3 ligase activation, primary screen; Q969H0; AlphaScreen FBW7–phospho-cyclin E peptide binding, activator screen; normalized activity (activation), % at 26.1 µM; 650,000 compounds, 0.13% hits; in the data active means normalized activity above about 1.9%;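 further: purified mutant Fbw7 with reduced substrate affinity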
Target sequence (Q969H0 whole entry, looked up): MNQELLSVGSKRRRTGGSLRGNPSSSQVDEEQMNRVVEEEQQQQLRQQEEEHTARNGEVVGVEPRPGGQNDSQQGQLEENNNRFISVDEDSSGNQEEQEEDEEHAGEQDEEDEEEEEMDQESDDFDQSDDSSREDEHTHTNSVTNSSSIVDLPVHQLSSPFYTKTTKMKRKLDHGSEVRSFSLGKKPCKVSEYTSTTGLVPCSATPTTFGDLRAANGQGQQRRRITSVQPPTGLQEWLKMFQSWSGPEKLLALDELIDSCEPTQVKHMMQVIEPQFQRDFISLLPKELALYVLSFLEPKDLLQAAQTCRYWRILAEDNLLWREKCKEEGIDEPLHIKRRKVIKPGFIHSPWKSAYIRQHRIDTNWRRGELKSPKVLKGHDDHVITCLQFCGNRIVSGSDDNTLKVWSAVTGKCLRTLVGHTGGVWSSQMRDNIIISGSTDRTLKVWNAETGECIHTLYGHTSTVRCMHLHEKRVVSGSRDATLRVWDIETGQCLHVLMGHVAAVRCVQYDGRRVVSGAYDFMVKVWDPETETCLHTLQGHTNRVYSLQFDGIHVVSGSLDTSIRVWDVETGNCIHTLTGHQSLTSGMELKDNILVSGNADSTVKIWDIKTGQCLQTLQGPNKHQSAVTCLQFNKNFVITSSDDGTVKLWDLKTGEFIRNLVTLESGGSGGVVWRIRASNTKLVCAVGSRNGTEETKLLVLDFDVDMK
GPR151 activ: activates the human receptor GPR151; Q8TDV0; PathHunter beta-arrestin GPR151 cells, luminescence; activation, % at 11.2 µM; 650,000 compounds, 1% hits; in the data active means activation above about 4.9%;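 further: 0% = median of compound wells and 100% = cells with positive control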
TEAD-YAP block: TEAD-YAP interaction inhibition | HEK-TIYL cells, TEAD-Gal4/YAP UAS-luciferase luminescence | inhibition, % at 9.12 µM | 640,000 compounds, 1.4% hits; in the data active means inhibition above about 32%;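 further: 0% = median of test compound wells and 100% = reference inhibitor wells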
MITF primary: blocks human microphthalmia-associated transcription factor. AlphaScreen MITF homodimerization, bead proximity signal. AID 1259374. inhibition, % at 2.6 µM. 650,000 compounds, 0.91% hits. O75030; in the data active means inhibition above about 50%;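 further: 0% = vehicle wells with protein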
GPR151 confirm: human GPR151 activation, confirmation screen. GPR151 PathHunter beta-arrestin cells, luminescence, 90 min; % of EA-reagent control over plate median. 6,700 tested, under 10 active. shares compounds with GPR151 activ. activation, % at 11.2 µM;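 active means mean percent activation across replicates above the confirmation screen cutoff of 4.91%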
GPR119 counter: activates human GPR119 in a GPR151 counter-screen; activation, % at 11.2 µM; shares compounds with GPR151 activ; GPR119 PathHunter beta-arrestin cells, luminescence, 90 min; 0 = compound-well median, 100 = enzyme-acceptor control; 6,700 compounds, 0.3% hits;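 active means mean percent activation in the counterscreen above 29.09%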;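 further: counterscreen on off-target GPR119 to flag nonselective hits from the GPR151 activator screen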
* = called active by the depositor; . = no result shown. Hits are enriched below; roughly 3.5% of the tested compounds scored in any of these assays.

SMILES	FBW7 act	GPR151 activ	TEAD-YAP block	MITF primary	GPR151 confirm	GPR119 counter
O=C(Cn1cnc2c(cnn2-c2ccccc2)c1=O)Nc1ccc(Br)cc1	0	0	5	13	.	.
O=C(C(=O)N1CCN(c2cccc(Cl)c2)CC1)N1CCCCC1	0	5.3*	3	-13	-1	0
Cn1c(=NC(=O)c2ccc(Br)s2)sc2cc(S(C)(=O)=O)ccc21	0	0	-1	0	.	.
CCCN(C(=O)c1cccc(N)c1)c1c(C)n(C)n(-c2ccccc2)c1=O	0	5.5*	7	16	0	11
Cc1cccc(NC(=O)/C=C/C(=O)O)c1	0	2	-12	8	.	.
CC(CC(=O)NCc1ccccc1F)Cc1nc2ccccc2c(=O)[nH]1 (stereo not given)	0	-1	-18	-1	.	.
NC(=O)c1ccccc1Nc1cc(NC(=O)Cc2ccc3c(c2)OCO3)ncc1F	0	2	21	0	.	.
CC(C)OC(=O)C(C(=O)C(F)(F)F)c1cc(NS(=O)(=O)c2ccc(Br)cc2)c2ccccc2c1O (stereo not given)	0	-1	11	-5	.	.
CCNc1nc(Nc2ccc3c(c2)OCO3)c2ncn(C(C)C)c2n1	0	-1	-45	10	.	.
Cc1ccc(N(Cc2ccc(C(=O)NC(C)c3ccccc3)cc2)S(C)(=O)=O)cc1C (stereo not given)	0	5.5*	11	4	-1	2
NNC(=O)CCN1CCN(Cc2ccc3c(c2)OCO3)CC1	0	8.5*	-4	-8	1	-8
COc1cc(/C=N/O)cc(Cl)c1OC	0	1	-9	-2	.	.
COCCn1c2c(c(=O)[nH]c1=O)C(c1ccccc1)C1=C(N2)c2ccccc2C1=O (stereo not given)	0	1	10	7	.	.
Cc1cc(C)c(C#N)c(SC/C=C/c2ccccc2)n1	0	7.0*	-2	4	-1	-10
O=C1c2cccc([N+](=O)[O-])c2C(=O)N1Cc1ccco1	0	5.2*	7	14	-1	-12
CCCS(=O)(=O)N1CCN=C1SCc1ccccc1	0	1	-4	0	.	.
CNC(=O)c1ccc2c(c1)N=C(C)c1cc(Cl)ccc1S2	0	0	2	-4	.	.
COC(=O)CN1C(=O)Nc2ccc(Br)cc2C1c1ccccc1Cl (stereo not given)	0	15*	1	2	0	4
COc1ccc(S(=O)(=O)N2CCN(CC(=O)c3ccco3)CC2)cc1OC	0	12*	2	7	0	0
COc1ccc(S(=O)(=O)N2CCN(Cc3ccccc3Br)CC2)cc1	0	-1	4	18	.	.
Cc1cccc(NC(=O)CN(C2=NC3CS(=O)(=O)CC3S2)c2ccccc2)c1 (stereo not given)	0	-2	5	17	.	.
O=C(NC(=S)NCc1ccccc1)c1ccccc1F	0	7.0*	0	-10	1	0
Cc1cc2ncn(-c3ncnc4sc5c(c34)CCCC5)c2cc1C	1	4.9*	-22	5	2	13
COc1ccc(-c2nc(NCCCN3CCCC3=O)c3ncn(C(C)C)c3n2)cn1	0	-2	17	10	.	.
CC(Nc1ccccc1)C(=O)N1CCc2ccccc21 (stereo not given)	0	-1	-24	9	.	.
SMILES	FBW7 act	GPR151 activ	TEAD-YAP block	MITF primary	GPR151 confirm	GPR119 counter
FC(F)(F)c1ccc(Cn2cnc3c(NC4CCN(Cc5ccccc5)CC4)nc(-c4csc5ccccc45)nc32)cc1	0	7.0*	8	-3	0	3
COc1ccc(Cc2n[nH]c(=O)c3ccccc23)cc1OC	0	5.3*	-10	-4	1	-5
COc1cc(CNc2ccc3ncc(-c4cccnc4)n3n2)cc(OC)c1OC	0	7.8*	-17	5	1	4
CCC(C)NCCOc1ccccc1I (stereo not given)	0	5.4*	8	23	0	4
NS(=O)(=O)c1ccc(NC(=S)NC(=O)Cc2ccc(Cl)cc2)cc1	0	0	2	-5	.	.
COc1ccc(NC(=O)c2ccoc2C)c(OC)c1	0	6.1*	-12	17	0	-12
COc1ccc(S(=O)(=O)N2CCC(C)CC2)cc1OC	0	-2	-4	12	.	.
COc1ccc(C(=O)NC2CC2)cc1OC1CCN(Cc2ccc(F)cc2F)CC1	0	5.6*	-22	-10	0	0
O=C(Cn1c(-c2cccnc2)nc2ccccc21)N1CCCCCC1	0	5.6*	10	-4	0	2
C[C@H]1O[C@@H](O[C@H]2[C@@H](O)C[C@H](O[C@H]3[C@@H](O)C[C@H](O[C@H]4CCC5(C)[C@H](CC[C@@H]6[C@@H]5C[C@@H](O)C5(C)C(C7=CC(=O)OC7)CCC65O)C4)O[C@@H]3C)O[C@@H]2C)C[C@H](O)[C@@H]1O (stereo not given in full)	0	5.0*	.	-7	0	98*
COc1ccccc1OC(C)C(=O)Nc1c(C)n(C)n(-c2ccccc2)c1=O (stereo not given)	0	6.7*	13	9	0	0
Fc1cccc2c1NC(c1ccc(Br)cc1)C1CC=CC21 (stereo not given)	0	0	19	1	.	.
Cc1nc2sccn2c1CN1CCCC(CO)(Cc2cccc(Cl)c2)C1 (stereo not given)	0	5.0*	42*	0	0	14
O=C(NCc1ccc(Cl)cc1)C1C2C=CC3(CN(Cc4ccccc4)C(=O)C13)O2 (stereo not given)	0	5.1*	2	4	2	17
C=CCN(c1ccc(C(=O)NC)cc1)S(C)(=O)=O	0	-1	-6	-12	.	.
Cc1cc(N)nc(-c2ccc(C(=O)N3CCN(C)CC3)cc2)n1	0	8.5*	-11	6	0	6
COc1ccccc1NC(=O)N1CCC(C(=O)c2ccc(F)cc2)CC1	0	5.7*	1	-5	2	6
NC(=O)c1nc(-c2cccnc2)nc2c1[nH]c(=O)n2CCc1ccccc1	0	0	-7	3	.	.
COc1ccc(-c2cc(C(=O)NCC(C)C)on2)cc1OC	0	7.8*	-32	-7	0	1
C=CCOc1ccccc1C1C(C(=O)Nc2ccccc2C)=C(C)Nc2ncnn21 (stereo not given)	0	2	4	0	.	.
CC(=O)C1C(c2ccc(F)cc2)C2C(C)=NN=C2CC1(C)O (stereo not given)	0	1	9	12	.	.
COc1cccc(CC2(CO)CCN(Cc3cccn3-c3ncccn3)CC2)c1	0	12*	5	-9	0	-2
C=CCOc1c(Br)cc(CNCCO)cc1OC	0	6.7*	4	-5	-1	-3
CCCNC(=O)c1ccnc(NCCCN2CCCC2=O)c1	0	8.2*	3	27	-1	0
